ChEMBL document CHEMBL3988442, “University of Dundee, Small-Polar-MMV Screening Library” (2021)
Out of some 69,000 compounds screened, about 950 (1.4%) showed an effect of 50% or more. Shown is part of a subset that was picked to be rich in strong results.

Test system: Mycobacterium tuberculosis
Assay: Cornell M. t heat shock assay; note: in the data most compounds retested in dose-response had high values
Format: functional, organism-based
Parameters: dose or concentration left out as unconfirmed

SMILES | Percent Effect
Cc1cc(C[C@@H]2COC[C@H]2NCc2ccc(Cl)c(Cl)c2)on1.O=C(O)CC(O)(CC(=O)O)C(=O)O | -20.39%
COCC(=O)N1CCCC1c1ccnc(Nc2cnccn2)n1 (stereo not drawn) | -1.39%
CN(C)[C@@H]1CCN(C(=O)c2ccsc2)[C@H]1Cc1cccnc1.O=C(O)C(F)(F)F.O=C(O)C(F)(F)F | -16.81%
CN1CC(=O)N(c2cccc(F)c2)CC12CCN(S(C)(=O)=O)C2.O=C(O)C(F)(F)F (stereo not drawn) | -1.241%
CO[C@H]1COCCN(Cc2c[nH]c3ccccc23)C1 | 82.59%
COc1ccc(CN2CCC3(CC2)CCN(CCN(C)C)C3=O)cc1.O=C(O)C(F)(F)F.O=C(O)C(F)(F)F | -10.28%
Cc1nn(C)cc1-c1cncn1CCc1ccc2c(c1)OCCO2.Cl | -2.438%
CC[C@@H]1N(Cc2cccnc2)CCC[C@]12CCC(=O)N2C.O=C(O)C(F)(F)F.O=C(O)C(F)(F)F | -6.56%
NC(=O)Cc1ccc(OCc2noc(C(=O)N3CCCC3)n2)cc1 | -10.23%
CNc1oc(-c2ccc(S(=O)(=O)N(C)C)o2)nc1C#N | -18.56%
CN(Cc1cccc(C(=O)Nc2ccnn2C)c1)CC1(C)COC1 | -8.064%
CCc1cc2cc(OC)c(OC)cc2nc1SCCN1CCCCC1.Cl | -12.6%
Cc1csc(C(Cc2ccsc2)NC(=O)CN(C)Cc2ccccn2)n1.Cl (stereo not drawn) | 82.59%
Cc1nc(C)c2c(n1)CCN(Cc1ccco1)CC2 | 1.706%
Cc1cc(NC(=O)c2nc(N3CCCC3)ncc2Cl)nc(C(C)C)n1 | 105.6%
Cc1ccc(CN(CCN(C)C)Cc2ncc[nH]2)s1 | -11.95%
Cc1noc(C)c1CN1C[C@H]2CN(Cc3cccc(F)c3)C[C@H]2C1.O=C(O)C(F)(F)F.O=C(O)C(F)(F)F | 1.076%
O=C(O)C(F)(F)F.O=C1[C@H]2CN(Cc3nccs3)C[C@H]2CN1c1ccsc1 | 28.97%
Cn1ccnc1CN1CC[C@H]2CO[C@H](CNc3ncccn3)[C@H]2C1.O=C(O)C(F)(F)F.O=C(O)C(F)(F)F.O=C(O)C(F)(F)F | -17.85%
Cc1cnn(CC2CCCCN2Cc2cnc(C)s2)c1 (stereo not drawn) | 18.92%
COc1ccc(C2CCCCCN2S(C)(=O)=O)cc1 (stereo not drawn) | -12.37%
O=C(c1nn(-c2ccccc2F)cc1O)N1CCCC1 | 42.43%
COCCN1CCC2(C1)c1ccccc1S(=O)(=O)N2C.O=C(O)C(F)(F)F (stereo not drawn) | 24.71%
O=C(NCC(O)c1ccc(F)c(F)c1)c1ccccc1F (stereo not drawn) | -2.812%

SMILES | Percent Effect
Cc1nc(CN2CCC23CCN(Cc2ccoc2)CC3)cs1 | 94.23%
CN1CC(=O)N(c2ccsc2)CC12CCN(C(=O)N1CCCC1)C2.O=C(O)C(F)(F)F (stereo not drawn) | -15.35%
Cc1nnc(NCc2ccccc2F)c(C#N)c1C | 88.29%
COCCNC(=O)c1cn(C(C)(C)C)c2ncccc12 | 84.66%
CC(=O)N1CCCC1c1nnn2cc(NCc3cccnc3)ccc12.O=C(O)C(F)(F)F.O=C(O)C(F)(F)F (stereo not drawn) | 27.19%
O=C(O)C(F)(F)F.O=C1COC2(CCN(C(=O)C3CC=CC3)CC2)CN1Cc1cccnc1 | -29.72%
CC(=O)NC1CCN(c2cnc(C3CCNCC3)cn2)CC1.Cl | -24.22%
CN1CCOCC12CCN(C(=O)C1CCC1)CC2.O=C(O)C(F)(F)F | 6.181%
CN1CCCC1c1cccc(Cc2ccccc2F)n1 (stereo not drawn) | 69.94%
CC(=O)N1Cc2ccnn2CC(C(=O)NCc2cccnc2)C1.O=C(O)C(F)(F)F (stereo not drawn) | 37.04%
Cc1nc(Nc2cnccn2)cc(C2CN(C(C)C)C2)n1.O=CO | -9.635%
c1ccc(-c2nc3c(c(NCc4n[nH]c5c4CCC5)n2)CCNC3)cc1 | 105.2%
Cn1ncc2c(=O)[nH]c(CN3CCCC3c3ccsc3)nc21 (stereo not drawn) | -12.54%
CCc1cnc(CN(C)C2CCN(CC(=O)Nc3nccs3)C2)o1 (stereo not drawn) | 61.16%
CCn1c(NCc2ccccn2)nc2c(C)nn(C)c2c1=O | -10.12%
O=C1N(Cc2ccccc2F)CCCC12CCN(C1CCSCC1)C2 (stereo not drawn) | 35.05%
CCOc1ccccc1C1CCCN1.Cl (stereo not drawn) | 3.065%
CCCC1CCCN(Cc2csc(-c3cnn(C)c3)n2)CC1 (stereo not drawn) | 101.6%
O=C(O)C(F)(F)F.O=C(c1cccnc1)N1CCC2(CCN(C(=O)c3ccco3)CC2)C1 | 23.94%
O=C(N[C@@H]1CN(Cc2ccccc2)C[C@@H]2CCCO[C@@H]21)C1CC1.O=C(O)C(F)(F)F | -8.331%
O=C(CSCC1CC1)N1CCCC(c2nccn2Cc2ccncc2)C1 (stereo not drawn) | 27.98%
COCCN1CCCC1c1ccnc(-c2ccccc2)n1 (stereo not drawn) | 20.75%
CCC(CN1CCOCC1)n1cncc1-c1ccc2c(c1)CCN2CC.Cl (stereo not drawn) | 100.9%
COc1ccc(Cl)cc1CS(=O)(=O)Cc1nc(C)no1 | 62.62%

SMILES | Percent Effect
COCCC(=O)N1CCC(c2cc(O)n(C)n2)C1 (stereo not drawn) | 9.695%
Cc1nn(C)cc1CN(C)C(=O)c1ccccn1 | -16.12%
Fc1cnc(N2CCCC3(CCN(Cc4ccco4)C3)C2)nc1.O=C(O)C(F)(F)F.O=C(O)C(F)(F)F (stereo not drawn) | -39.88%
COC(=O)C1CCN(C(=O)c2nnc3ccc(C)cc3n2)CC1 | 15.86%
CCNc1ncc(CN(CCN(C)C)Cc2ccc(C)s2)cn1 | 2.161%
CCn1ncc2c1C(COC)CN(Cc1ccc(F)cc1)C2.O=C(O)C(F)(F)F.O=C(O)C(F)(F)F (stereo not drawn) | -13.12%
CN(C)C(=O)CN1CCC2(CCCN(Cc3cccn3C)C2)C1=O.O=C(O)C(F)(F)F (stereo not drawn) | 8.62%
Cn1nccc1C(=O)N1CCC2(CC1)COC(COc1ccccn1)C2.O=C(O)C(F)(F)F (stereo not drawn) | -4.012%
O=C(NCCc1ccco1)Nc1cc(C(F)(F)F)c[nH]c1=O | 9.339%
CC1Cc2cc(-c3cncn3CC(=O)NC(C)(C)C)ccc2N1C.Cl (stereo not drawn) | -7.03%
CN1[C@H]2CC[C@@H]1CN(c1nc(-c3ccncc3)nc3c1cnn3C)CC2 | -0.0303%
c1ccc(CCN2CCCC2c2cncc(Nc3nncs3)n2)cc1 (stereo not drawn) | 99.24%
CCN(CC)C(=O)c1nnsc1-c1ccc(Cl)cc1 | -12.37%
CNC(=O)[C@@H]1C[C@H]2CN(Cc3nccs3)C[C@H]2N1C.O=C(O)C(F)(F)F.O=C(O)C(F)(F)F | -19.94%
COc1c(C)cnc(CN2CCCC2c2noc(C3CC3)n2)c1C (stereo not drawn) | -0.8434%
CCN1C[C@@H]2CN(C(=O)c3cccn3C)C[C@@H]2C1=O | 97.42%
O=C(O)C(F)(F)F.O=C(O)C(F)(F)F.c1cnn(Cc2nnc3n2CCCN(Cc2ccsc2)C3)c1 | -42.35%
O=C1c2cnc(N3CCOCC3)nc2CN1C1CCS(=O)(=O)C1 (stereo not drawn) | 3.438%
O=C(CC1CC1)N1CCC2(CCCN(CCOc3ccccc3)C2)C1.O=C(O)C(F)(F)F (stereo not drawn) | -8.964%
CCOc1ccccc1OCCN(C)Cc1nccn1C | -26.9%
O=C(O)C(F)(F)F.O=C1CC[C@]2(CC[C@@H](NCc3ccsc3)CC2)N1Cc1ccccc1 | -7.125%
COCCNC(=O)Cn1c(C)cc2nc(SC)n(CC(C)C)c(=O)c21 | -7.488%
CCOC(=O)CNC(=O)C1OC(c2ccccc2)=NN1C(C)=O (stereo not drawn) | 54.14%
N#Cc1ccc(C(=O)N2CC[C@H]3[C@H]2CCN3CC2CCOCC2)cc1.O=C(O)C(F)(F)F | -36.11%

SMILES | Percent Effect
CCc1ccc(C(=O)N2CCN(CC(C)O)CC2)o1 (stereo not drawn) | 14.22%
COc1cccc(Nc2nc(C3CCNCC3)c3ccccn23)c1.Cl | 10.85%
O=C(NCc1cccs1)[C@H]1CO[C@H]2CCN(C3CCCC3)C[C@H]2C1.O=C(O)C(F)(F)F | 16.16%
CN(C)S(=O)(=O)N1CCN(c2ccnc(N3CCCCC3)n2)CC1 | -3.243%
O=C(NC[C@]12COC[C@H]1CN(Cc1ccncc1)C2)c1ccco1.O=C(O)C(F)(F)F.O=C(O)C(F)(F)F | -3.617%
CCCn1cc(-c2cc(-c3cnc(OC)nc3)c(C#N)c(N)n2)c(C)n1 | 100.5%
CC(=O)Nc1nc(CN2CCCC2Cn2cccn2)cs1 (stereo not drawn) | -5.465%
CCN(CC)S(=O)(=O)N1CCc2nc(C3CCNCC3)ncc2C1.Cl | -7.475%
Nc1cc(N2CCCC(COc3ccc(F)cc3)C2)nc(N)n1 (stereo not drawn) | 0.7864%
O=C(N1CCCC1)N1CCC2(CC1)CN(c1cccnc1)C(=O)CO2.O=C(O)C(F)(F)F | -4.597%
CC(=O)c1ccc(Nc2nc(N)nc3c2nc(C)n3C)cc1 | 10.63%
Cc1nc(C2(O)CCCNCC2)sc1CCOc1ccc(F)cc1.Cl (stereo not drawn) | -29.66%
COc1ncccc1C(=O)N1CC[C@]2(C[C@@H](Oc3cccnc3)CO2)C1.O=C(O)C(F)(F)F.O=C(O)C(F)(F)F | -28%
COc1ccccc1CN(CCCn1ccnc1)CC1CCOC1.O=C(O)CC(O)(CC(=O)O)C(=O)O (stereo not drawn) | 0.5182%
O=C(NC1CCCC1)[C@@H]1CN(Cc2nccs2)C[C@H]2OCC[C@H]21.O=C(O)C(F)(F)F.O=C(O)C(F)(F)F | -17.32%
Cc1cc2n(n1)CC(CNC1CCN(Cc3ccncc3)CC1)CN2 (stereo not drawn) | -16.93%
OC1(CN2CCCCC2)CCN(Cc2c[nH]c(CC3CCCC3)n2)C1 (stereo not drawn) | 56.92%
O=C(O)C(F)(F)F.O=C(O)C(F)(F)F.O=C(c1ccc(F)cc1)N1CCN2C[C@H](OCc3ccccn3)C[C@H]2C1 | 3.711%
Cc1cc(CN2C[C@H](OCC3CCOCC3)[C@H]3COC[C@H]32)oc1C.O=C(O)C(F)(F)F | 5.146%
Cn1cc(-c2ncnc3c2CCN(CC2CCOC2)CC3)cn1.O=C(O)C(F)(F)F (stereo not drawn) | 17.32%
CN1CC(=O)N(c2cccc(F)c2)CC12CCN(Cc1cnn(C)c1)C2.O=C(O)C(F)(F)F.O=C(O)C(F)(F)F (stereo not drawn) | -4.947%
